Laboratory results from PubChem BioAssay AID651871 (Sanford-Burnham Center for Chemical Genomics, 2012).
Several values for one entry are separate records, joined by “and”; a condition that tells them apart may be missing. Equal values may be shown once.

system: HL-1; assay: protection of cardiomyocytes from stress damage, SAR follow-up, cell-based, panel, H9c2 and HL-1, ATP luminescence, set 2 (AID 651871); settings: H9c2/HL-1 cardiomyocytes, 2-deoxyglucose stress, with 2-deoxyglucose, run 12, at 79 µM (top of the series);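 note: cells exposed to stressor for 2 h before ATP readout; reference of the scale not given here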

SMILES	activity (protection/inhibition)
CCOC(=O)c1cccc(NC(=O)CNC(=O)c2cc(-c3cc(OC)c(OC)c(OC)c3)nc3ccccc23)c1	63.3%
COc1ccc2nc(-c3cc(OC)c(OC)c(OC)c3)cc(C(=O)NCC(=O)Nc3ccc(C(C)=O)cc3)c2c1	62.5%
COc1ccc2c(c1OC)C(=O)N1c3ccccc3C(=O)N(Cc3cccc(Cl)c3Cl)C21 (stereo not drawn)	65.5% and -16.5%
